This note sets out measurements from the supplement of paper PMC9337992.

± gives the standard deviation of the averaged measurements.

In this experiment the test system is MDAMB468. In words: cell proliferation (confluence) relative to DMSO control; higher = less growth inhibition. Conditions: 5 uM; 6 d. As to the method:
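Epigenetic chemical probe screen: 15 TNBC cell lines, 500 cells per well in 384-well plates, treated with 5 uM of each of 36 SGC probes for 6 d. Confluency was imaged by IncuCyte ZOOM and normalised to DMSO control wells. Four replicate wells per compound.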
In turn, `c1ccc([C@@H]2C[C@H]2NC2CCNCC2)cc1` gave a cell proliferation of 79 ± 12%.
In turn, `COc1cc(C(=O)N2CC[C@@H](O)[C@@H](N)C2)cc2nc(-c3cc4ccccc4n3CC3CC3)n(C)c12` yielded a cell proliferation of 45.6 ± 5%.
To `O=C(O)CNC(=O)c1c(O)c2ccccc2n(Cc2ccccc2)c1=O` belongs 77.3 ± 4.1%.
